# Bioassay records (PubChem BioAssay)
# In the library only some 0.5% were active in any assay of this set; here they are far more common.
# MLL CXXC-DNA inh = qHTS Fluorescence Polarization Assay for Inhibitors of MLL CXXC domain - DNA interaction; MLL-CXXC / FITC-HOXA9 DNA fluorescence polarization; Potency, µM (top dose mostly 115 µM), usual class: inhibitors; 0.037% of 290,000 active; active = well fitted inhibition curve with a large enough effect in the polarisation, with a control signal flat, not every such curve was filed as active; inconclusive = small, poorly fitted or top-dose-only effect, or effect the other way, or a change in a side signal; inactive = no such curve, though single readings can be large or run the other way; the % refers to the polarisation
#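 Purified MLL-CXXC (added from a 7 uM solution) was preincubated 5 min at ambient with pinned compounds in 50 mM Tris-HCl pH 7.5, 50 mM NaCl, 1 mM DTT, 0.05% BSA. Fluorescein-labeled HOX-A9 DNA (50 nM solution) followed, 30 min, then polarization read.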
# TRb-SRC2 inh = qHTS for Inhibitors of the Interaction of Thyroid Hormone Receptor and Steroid Receptor Coregulator 2; Thyroid hormone receptor beta (Homo sapiens), P10828; TRbeta-SRC2 peptide binding, fluorescence polarization; receptor liganded with 1 µM T3; Potency, µM (series often up to 106 µM), hits mostly inhibitors; 0.065% of 280,000 active; AID 1469, 2008; active = well fitted inhibition curve with a large enough effect; inconclusive = small, poorly fitted or top-dose-only effect, or effect the other way; note: nearly all actives have a fitted effect of over 50% in size
# Target sequence (P10828 whole entry, looked up): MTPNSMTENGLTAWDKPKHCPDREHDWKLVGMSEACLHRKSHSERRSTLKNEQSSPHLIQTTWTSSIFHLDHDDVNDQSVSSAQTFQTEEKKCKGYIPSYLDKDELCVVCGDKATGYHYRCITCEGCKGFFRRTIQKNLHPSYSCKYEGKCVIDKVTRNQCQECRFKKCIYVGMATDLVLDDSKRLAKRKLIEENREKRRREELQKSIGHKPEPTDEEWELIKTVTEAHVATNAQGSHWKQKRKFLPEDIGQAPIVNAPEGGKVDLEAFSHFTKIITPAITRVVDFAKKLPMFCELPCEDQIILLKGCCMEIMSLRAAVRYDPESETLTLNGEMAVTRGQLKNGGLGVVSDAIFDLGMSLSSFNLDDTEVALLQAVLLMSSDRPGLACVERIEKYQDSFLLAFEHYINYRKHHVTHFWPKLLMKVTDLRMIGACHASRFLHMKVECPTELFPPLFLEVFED
#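 Assay buffer: 20 mM Tris-HCl, 100 mM NaCl, 10% glycerol, 1 mM EDTA, 0.01% NP-40, 1 mM DTT, 1 uM T3, 5% DMSO; TRb LBD 0.6 uM, Texas Red SRC2 20 nM; FP after 5 hr.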
# TR SRC2 fluor cs = Total Fluorescence Counterscreen for Inhibitors of the Interaction of Thyroid Hormone Receptor and Steroid Receptor Coregulator 2; TRb/SRC2 Texas Red total fluorescence interference; Potency, µM (highest dose often 106 µM); 0.29% of 280,000 active; AID 1479, 2009; active = well fitted curve in either direction with a large enough effect; inconclusive = small, poorly fitted or top-dose-only effect
#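 Human TRβ ligand-binding domain (0.6 uM) and Texas Red SRC2 peptide (20 nM) in Tris buffer with 1 uM T3 and 5% DMSO were incubated with pinned compound for 5 hr at ambient temperature. Total fluorescence was computed as S + 2P (555/632 nm).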
# Menin-MLL FL inh = qHTS Assay for Inhibitors Targeting the Menin-MLL Interaction in MLL Related Leukemias: Competition With Fluorescein Labeled MLL-derived Peptide; FP activity change, % at 61.4 µM; 290,000 tested, under 10 active; Fluorescence polarization, fluorescein-MLL peptide displacement from menin; active = well fitted curve in the direction sought with a large enough effect in the polarisation, not every such curve was filed as active; inconclusive = small, poorly fitted or top-dose-only effect, or effect the other way, or a change in a side signal; inactive = no such curve, though single readings can be large or run the other way; the % refers to the polarisation
# Menin-MLL TR inh = qHTS Assay for Inhibitors Targeting the Menin-MLL Interaction in MLL Related Leukemias: Competition With Texas Red Labeled MLL-derived Mutant Peptide | O00255 | Menin + Texas Red MLL mutant peptide, fluorescence polarization | Potency, µM (highest dose often 61.6 µM), actives largely listed as inhibitors | 0.23% of 270,000 active | AID 1768, 2009; active = well fitted inhibition curve with a large enough effect in the polarisation, with a control signal flat, not every such curve was filed as active; inconclusive = small, poorly fitted or top-dose-only effect, or effect the other way, or a change in a side signal; inactive = no such curve, though single readings can be large or run the other way; the % refers to the polarisation
# RGS12 GoLoco inh = qHTS Assay for Inhibitors of RGS12 GoLoco Motif Activity (Red Fluorophore); Guanine nucleotide-binding protein G(i) subunit alpha-1 (Homo sapiens), P63096; Gai1:RGS12 GoLoco peptide FP, rhodamine, 10 min; Potency, µM (titrated, usually from 61.6 µM), hits mostly inhibitors; 0.44% of 230,000 active; AID 880, 2007; active = well fitted inhibition curve with a large enough effect, not every such curve was filed as active; inactive = no such curve, though single readings can be large or run the other way; note: nearly all actives have a fitted effect of over 30% in size
# Numbers stand for hits; . = inactive; ? = inconclusive; / = no result shown; [ ] = another dose, or the depositor's remark.
SMILES,MLL CXXC-DNA inh,TRb-SRC2 inh,TR SRC2 fluor cs,Menin-MLL FL inh,Menin-MLL TR inh,RGS12 GoLoco inh
CCCCCCCC/C=C\CCCCCCCCO,/,.,.,/,/,/
Cc1ccc2c(=O)cc(C(=O)Nc3ccc(S(=O)(=O)Nc4onc(C)c4C)cc3)oc2c1,.,.,?,.,?,/
COc1ccc(/C=N/N=C2/CC(C)(C)Cc3n[nH]c(=O)cc32)cc1,?,?,.,?,.,28µM
O=C(/C=C/c1ccc(O)c(O)c1)c1ccc(O[C@@H]2O[C@H](CO)[C@@H](O)[C@H](O)[C@H]2O)c(O)c1O,/,.,.,.,.,/
CS(=O)(=O)c1cc([N+](=O)[O-])c(Sc2nc3ccccc3[nH]2)c([N+](=O)[O-])c1,.,.,.,.,/,7.94µM
COc1cc(/C=N/NC(=O)c2ccncc2)ccc1Oc1ccc([N+](=O)[O-])cn1,.,.,.,.,.,.
CCOc1ccc(N=C2NC(=O)S/C2=C\c2ccc(N(C)C)cc2)cc1,.,.,.,?,32µM,.
CO/N=C\CC(=O)Nc1ccc(Cl)c(Cl)c1,.,.,.,.,25µM,.
CN(C)/C=N/c1cc(=O)[nH]c(=O)n1CC1CC1,.,.,.,.,.,.
CC(=O)[C@]1(O)CC[C@@H]2[C@H]3C[C@@H](C)C4=CC(=O)CC[C@@]4(C)C3[C@@H](O)C[C@]21C (some centres undefined),/,/,/,/,/,.[14.2 µM]
C[C@]12CC[C@H](O)CC1=CC[C@H]1[C@@H]2CC[C@@]2(C)C(N(CCO)CCO)CC[C@@H]12 (some centres undefined),/,/,/,/,/,.[14.2 µM]
CCCCCCCCC[n+]1cccc2c3ccccc3ccc21,.,.,.,.,.,.
CC(=O)c1ccc(NC(=O)CSc2nccn2C)cc1,.,.,.,.,/,.
C[n+]1ccccc1N1CCN(c2ccccc2Cl)CC1,.,.,.,.,.,13µM
Cc1ccc(Cn2c(C)c3cnn(CC(=O)N4CCN(c5cc(C)ccc5C)CC4)c(=O)c3c2C)cc1,/,.,.,/,/,/
Clc1ccc(Oc2ncnc3oc(-c4ccccc4)cc23)cc1,.,.,.,.,10µM,.
CCc1ccc(OCC(=O)NCC(c2ccc(Cl)cc2)N2CCOCC2)cc1 (centres undefined),/,.,10µM[quencher],/,/,/
O=C1C(=O)c2ccccc2C(O)=C1Cc1ccccc1,/,/,/,/,/,.[14.2 µM]
CCc1ccccc1NC(=O)c1cnc2sc(N3CCCC3)nn2c1=O,/,.,35µM[quencher],/,/,/
COCCCNC(=O)/C(C#N)=C/c1c(N2CCN(C)CC2)nc2c(C)cccn2c1=O,.,/,/,.,.,/
CSc1ccc(Cl)cc1,/,.,.,/,/,/
COc1ccccc1-c1cc(C(=O)Nc2ccc(F)cc2F)no1,.,.,.,.,11µM,.
CCOC(=O)[C@H](CCc1ccccc1)N[C@@H](C)C(=O)N1[C@H](C(=O)O)C[C@H]2CCC[C@@H]21,.,.,.,?,.,8.9µM
O=C1C=CC2=C3c4cc(O)c(O)cc4C[C@]3(O)COC2=C1,/,.,.,?,?,0.25µM
COC(=O)c1ccc(Cn2c(C)cc(C)[n+]2C)o1,.,.,.,.,/,18µM
SMILES,MLL CXXC-DNA inh,TRb-SRC2 inh,TR SRC2 fluor cs,Menin-MLL FL inh,Menin-MLL TR inh,RGS12 GoLoco inh
CC(=O)CC(=O)Nc1ccccc1,/,.,.,/,/,.
C[N+]1(CCCCC[N+]2(C)CCCC2)CCCC1,.,.,.,.,.,.
COc1ccc(-c2nn(CC(=O)Nc3ccc(Cl)c(Cl)c3)c(=O)c3ccccc23)cc1,.,.,.,.,10µM,.
O=C(Cn1c(=O)oc2cc(S(=O)(=O)N3CCCC3)ccc21)Nc1ccc(C(F)(F)F)cc1,.,.,.,.,25µM,.
COCCn1c(=O)c(-c2cccc(C#N)c2)nc2cnc(N3CCOCC3)nc21,/,/,/,?,.,20µM
O=C(O)c1ccc(-c2c3nc(c(-c4ccc(C(=O)O)cc4)c4ccc([n-]4)c(-c4ccc(C(=O)O)cc4)c4nc(c(-c5ccc(C(=O)O)cc5)c5ccc2[n-]5)C=C4)C=C3)cc1.[Mn+3],/,.,.,?,?,/
O=S(=O)(c1ccc2nc(-c3ccco3)c(-c3ccco3)nc2c1)N1CCOCC1,.,.,6.3µM[quencher],.,?,.
CN(C)C(=O)c1ccc(-c2cc(Nc3ccccc3)ncn2)cc1,/,/,/,.,.,.
O=C(Nc1ccccc1)/C(=C\c1cccs1)NC(=O)c1ccccc1,.,.,0.028µM[quencher],.,?,.
COc1ccc(C2C(C(=O)c3cccs3)=C(O)C(=O)N2c2nncs2)cc1 (centres undefined),?,.,.,?,.,1.8µM
CCOc1ccc(-c2nonc2NC(=O)c2oc3ccc(F)cc3c2C)cc1,/,.,0.794µM[quencher],/,/,/
CCOC(=O)/C(C)=C1\NC(C)(C)Cc2ccccc21,.,.,.,.,.,28µM
N#C/C(=C\C1=C(N2CCOCC2)C(=C\c2ccc(Cl)cc2)/CC1)C(=O)Nc1ccccc1F,.,39.8µM,50.1µM[fluorescent],?,?,.
COc1ccc(NC(=O)c2ccco2)cc1NC(=O)c1ccc(OC(C)C)cc1,/,.,0.355µM[quencher],/,/,/
CC(=O)c1c(-c2ccccc2)[nH]c2ccccc12,.,/,/,.,.,/
O=C(O)CCCNc1cc(N2CCN(C(=O)c3ccco3)CC2)c2noc3c2c1C(=O)c1ccccc1-3,?,/,/,?,16µM,/
O=C(NCc1cccnc1)C(=O)NCC(c1cccnc1)N1CCN(c2ccccc2F)CC1 (centres undefined),/,.,100µM[quencher],/,/,/
CCOc1ccc(/C=C/C(=O)Nc2ccc(C(N)=O)cc2)cc1OC,.,.,.,.,?,.
C=CC(=O)OCCOCC(CC)(COCCOC(=O)C=C)COCCOC(=O)C=C,/,?,.,/,/,/
CCCc1n(CC(O)COCc2ccccc2)c2ccccc2[n+]1C (centres undefined),.,.,.,.,.,.
CCCCCCN,/,.,.,/,/,28.2µM
Cc1cc(/C=C2/C(=O)N(C)C(=S)N2C)ccc1N1CCCC1,?,.,.,?,.,.
CCCCN(CCCC)CCCC,/,.,.,/,/,/
CCCCOC(=O)[C@@H](C)Oc1ccc(Oc2ccc(C(F)(F)F)cn2)cc1,/,.,.,/,/,/
CC1COCc2cc3c(cc21)C(C)(C)C(C)C3(C)C (centres undefined),/,.,.,/,/,/
CCOCC(=O)Nc1cccc(-c2nc3cccnc3s2)c1C,.,.,.,.,.,.
O=C(O)CCCCCNc1ccc2nsnc2c1[N+](=O)[O-],.,.,35µM[quencher],.,.,.
